According to PubChem BioAssay (EPA / NIEHS):
Inconclusive results are not listed. The source made the active and inactive calls. The calls were made as follows: active = hit-call score of the fitted dose curve at least 0.9, where 1 is the maximum; inconclusive = response in the unintended direction; inactive = score below 0.9.

The compounds below were run against Cellular tumor antigen p53 (Homo sapiens) (UniProt P04637) (assay: TOX21_p53_BLA_p3_ratio: Tox21 HCT-116 p53 Agonism Beta-lactamase Assay, Ratio, Phase 3 (AID 2283596)).
Sequence of Cellular tumor antigen p53 (Homo sapiens) (P04637 whole entry, looked up): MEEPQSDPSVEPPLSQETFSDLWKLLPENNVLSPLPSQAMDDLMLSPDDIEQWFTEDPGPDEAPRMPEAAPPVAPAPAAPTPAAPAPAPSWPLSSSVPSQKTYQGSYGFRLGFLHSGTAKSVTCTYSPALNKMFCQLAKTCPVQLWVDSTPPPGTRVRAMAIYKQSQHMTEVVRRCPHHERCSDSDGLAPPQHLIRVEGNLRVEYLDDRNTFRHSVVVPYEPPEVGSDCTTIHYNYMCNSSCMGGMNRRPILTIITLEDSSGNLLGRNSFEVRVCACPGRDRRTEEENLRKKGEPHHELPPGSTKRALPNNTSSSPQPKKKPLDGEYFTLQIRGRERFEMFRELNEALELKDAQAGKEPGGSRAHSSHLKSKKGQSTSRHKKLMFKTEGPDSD
Outline: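 Cells were seeded at 4000/well, rested 5 h at 37C, then dosed with DMSO compound solutions (217-fold dilution) for 16 h. CCF4-AM substrate was loaded for 2 h at room temperature, and the 460/530 nm emission ratio was fitted for gain of signal versus DMSO.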
`Cc1cnc(C)c(C)n1` was tested, and the outcome was “inactive”. With `CCOC(=O)CC(=O)C(=O)OCC` the outcome was “inactive”. With `COc1ccc(/C=C/c2cc(OC)cc(=O)o2)cc1` the outcome was “inactive”. With `C=Cc1ccccn1` the outcome was “inactive”. In the case of `Cc1ccc(O)c(N)c1`, the outcome is reported as “inactive”. `S=C(SSSSSSC(=S)N1CCCCC1)N1CCCCC1` was tested, and the outcome was “inactive”. In the case of `CC(C)c1ncc([N+](=O)[O-])n1C`, the outcome is reported as “inactive”. `CC(=O)NC[C@H]1CN(c2ccc(N3CCOCC3)c(F)c2)C(=O)O1` was tested, and the outcome was “inactive”. For `C[C@]12CC[C@@H]3c4ccc(OC(=O)c5ccccc5)cc4CC[C@H]3[C@@H]1CC[C@@H]2O`, the outcome was “inactive”. In the case of `CN(CCOc1ccc(NS(C)(=O)=O)cc1)CCc1ccc(NS(C)(=O)=O)cc1`, the outcome is reported as “inactive”. For `Nc1ccc(N=Nc2ccc(N)cc2)cc1`, the outcome was “inactive”. In the case of `O=C(O)[C@H](O)c1ccccc1`, the outcome is reported as “inactive”. In the case of `COc1ccc(-c2cc(C(F)F)nn2-c2ccc(S(N)(=O)=O)cc2)cc1F`, the outcome is reported as “inactive”. In the case of `CN(C)CCN(Cc1ccccc1)c1ccccn1`, the outcome is reported as “inactive”. In the case of `NC(=O)CC[C@@H]1NC(=O)[C@H](Cc2ccccc2)NC(=O)[C@H](Cc2ccc(O)cc2)NC(=O)[C@@H](N)CSSC[C@@H](C(=O)N2CCC[C@H]2C(=O)N[C@@H](CCCN=C(N)N)C(=O)NCC(N)=O)NC(=O)[C@H](CC(N)=O)NC1=O`, the outcome is reported as “inactive”. With `C[Si](Cl)(c1ccccc1)c1ccccc1` the outcome was “inactive”. `CN1CCOC(c2ccccc2)c2ccccc2C1` (stereo not drawn) was tested, and the outcome was “inactive”. For `CCOc1ccc(S(=O)(=O)O)c2cccnc12`, the outcome was “inactive”. In the case of `CC1CCCC(=O)C1=O` (stereo not drawn), the outcome is reported as “inactive”. With `CC(C)OC(=O)C(C(=O)OC(C)C)=C1SC=CS1` the outcome was “inactive”. With `C=CC(=O)[O-].C=CC(=O)[O-].[Zn+2]` the outcome was “inactive”. For `O=C(O)CP(=O)(O)O`, the outcome was “inactive”. With `CC(C)(C)C(=O)OCC(=O)[C@H]1CC[C@H]2[C@@H]3CCC4=CC(=O)CC[C@]4(C)[C@H]3CC[C@]12C` the outcome was “inactive”. With `NS(=O)(=O)c1cc(-c2nn[nH]n2)c(NCc2cccs2)cc1Cl` the outcome was “inactive”. `CCCCCC(N)=O` was tested, and the outcome was “inactive”. For `OCl`, the outcome was “inactive”. With `C1CCCNCCC1` the outcome was “inactive”. `CCN(C)C(=O)Oc1cccc([C@H](C)N(C)C)c1` was tested, and the outcome was “inactive”. In the case of `Cc1cc(=O)c(C(=O)N[C@@H](C(=O)N[C@@H]2C(=O)N3C(C(=O)O)=C(CSc4nnnn4C)CS[C@H]23)c2ccc(O)cc2)c[nH]1`, the outcome is reported as “inactive”. For `CCCc1nc2c(C)cc(-c3nc4ccccc4n3C)cc2n1Cc1ccc(-c2ccccc2C(=O)O)cc1`, the outcome was “inactive”. For `CO[C@@]1(NC(=O)C2SC(=C(C(N)=O)C(=O)O)S2)C(=O)N2C(C(=O)O)=C(CSc3nnnn3C)CS[C@@H]21` (stereo partly drawn), the outcome was “inactive”. With `O=[N+]([O-])c1ccc(Oc2ccc([N+](=O)[O-])cc2)cc1` the outcome was “inactive”. In the case of `CCOC(=O)CCC(=O)O[C@H]1[C@H](O[C@@H]2[C@@H](C)[C@H](O[C@H]3C[C@@](C)(OC)[C@@H](O)[C@H](C)O3)[C@@H](C)C(=O)O[C@H](CC)[C@@](C)(O)[C@H](O)[C@@H](C)C(=O)[C@H](C)C[C@@]2(C)O)O[C@H](C)C[C@@H]1N(C)C`, the outcome is reported as “inactive”. For `C=CC[N@@+]12CC[C@@]34c5ccccc5N5/C=C6/[C@H]7C[C@H]8[C@@]9(CC[N@@+]8(CC=C)C/C7=C/CO)c7ccccc7N(/C=C(/[C@@H](C[C@@H]31)/C(=C\CO)C2)[C@H]54)[C@@H]69`, the outcome was “inactive”. For `CN1CCc2c(c3ccccc3n2Cc2ccccc2)C1`, the outcome was “inactive”. For `CC(C)NC[C@@H](O)COc1cccc2ccccc12`, the outcome was “inactive”. For `CC(=O)c1ccc(Cl)c(Cl)c1Cl`, the outcome was “inactive”. `CC1(C)Cc2cccc(N)c2O1` was tested, and the outcome was “inactive”.
